Results published in PubChem BioAssay (NCI).
About 79,000 compounds went through this panel and 15% of them were active in at least one assay; those are over-represented in the sample as a whole. The source made the active and inactive calls. Cut-off read from the data, not from the text of the source: active = growth inhibition above about 70%; inactive = the rest.

Assays:
[1] = NCI Yeast Anticancer Drug Screen. Data for the rad52 strain (AID 147);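 note: 0% = growth of vehicle-treated control cultures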; settings: S. cerevisiae rad52 mutant growth inhibition, active compounds read high
Summary of the method: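 Screen used a yeast mutant impaired in DNA repair. After compound exposure, growth was measured. Values reflect inhibition compared with vehicle-treated cells.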

[2] = NCI Yeast Anticancer Drug Screen. Data for the wt1 strain (AID 149);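 note: 0% = growth of vehicle-treated wt1 cultures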; settings: S. cerevisiae wt1 strain (SPY 50644) growth inhibition, active compounds read high
Summary of the method: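 Using yeast strain wt1, compound-induced growth inhibition was determined against vehicle-treated cultures.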

[3] = NCI Yeast Anticancer Drug Screen. Data for the rad50EPP+ strain (AID 151);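 note: 0% = growth of vehicle-treated control cultures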; settings: S. cerevisiae rad50 mutant strain, active compounds read high
Summary of the method: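 Exposing the rad50EPP+ strain to each compound, growth was compared with vehicle-only cultures to give inhibition.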

[4] = NCI Yeast Anticancer Drug Screen. Data for the mgt1 strain (AID 153); settings: S. cerevisiae mgt1 mutant growth inhibition, active compounds read high
Summary of the method: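 Genetically defined yeast (mgt1) treated with compound; inhibition of growth expressed against vehicle-treated controls.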

[5] = NCI Yeast Anticancer Drug Screen. Data for the rad50 strain (AID 155);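 note: 0% = growth of vehicle-only cultures of the same strain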; settings: S. cerevisiae rad50 strain growth inhibition, active compounds read high
Summary of the method: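 Relative growth inhibition (compound vs vehicle) was measured in yeast with a defined repair-gene alteration.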

[6] = NCI Yeast Anticancer Drug Screen. Data for the mec2-1 strain (AID 157); settings: S. cerevisiae mec2-1 strain, active compounds read high
Summary of the method: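 Readout is yeast growth inhibition, normalised to vehicle-treated controls, in the mec2-1 strain exposed to compound.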

[7] = NCI Yeast Anticancer Drug Screen. Data for the rad14 strain (AID 159);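 note: 0% = growth of vehicle-treated control cultures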; settings: S. cerevisiae rad14 strain growth inhibition, active compounds read high
Summary of the method: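 Screen for anticancer potential: a yeast strain altered in DNA damage repair is grown with compound, and reduced growth is quantified against vehicle controls.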

[8] = NCI Yeast Anticancer Drug Screen. Data for the sgs1 mgt1 strain (AID 161);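 note: 0% = growth of cultures given vehicle only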; settings: S. cerevisiae sgs1 mgt1 strain, active compounds read high
Summary of the method: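 This yeast growth screen uses a strain with defined DNA-repair lesions; compound-treated growth is compared with vehicle-treated growth.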

[9] = NCI Yeast Anticancer Drug Screen. Data for the CLN2oe strain (AID 163);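 note: 0% = growth of vehicle-only control cultures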; settings: S. cerevisiae CLN2oe strain, active compounds read high
Summary of the method: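 Values reflect how much compound exposure reduced yeast growth, referenced to vehicle-exposed cells. Assay organism is a strain with a defined genetic change affecting cell-cycle control.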

[10] = NCI Yeast Anticancer Drug Screen. Data for the cln2 rad14 strain (AID 165);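 note: 0% = growth equal to vehicle treated cultures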; settings: S. cerevisiae cln2 rad14 strain, active compounds read high
Summary of the method: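 Relative to vehicle controls, growth inhibition of compound-treated cln2 rad14 yeast was recorded.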

[11] = NCI Yeast Anticancer Drug Screen. Data for the bub3 strain (AID 167); settings: S. cerevisiae bub3 mutant strain, active compounds read high
Summary of the method: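 Screening used yeast with an engineered genetic alteration affecting cell cycle control. Compound-exposed cultures were compared with vehicle cultures, and reduced growth was taken as inhibition.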

[12] = NCI Yeast Anticancer Drug Screen. Data for the wt2 strain (AID 169);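 note: 0% = growth of vehicle-treated yeast cultures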; settings: S. cerevisiae wt2 strain growth inhibition, active compounds read high
Summary of the method: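 Values express reduction in yeast growth under compound treatment, referenced to vehicle-treated cells.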

[13] = NCI Yeast Anticancer Drug Screen. Data for the mlh1 strain (AID 171);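 note: 0% = growth of vehicle-treated control cultures of the same strain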; settings: S. cerevisiae mlh1 strain growth inhibition, active compounds read high
Summary of the method: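 Steps: expose the defined-mutant yeast strain to compound; expose a parallel culture to vehicle; measure growth; express compound effect as inhibition relative to the vehicle culture.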

[14] = NCI Yeast Anticancer Drug Screen. Data for the sgs1 strain (AID 173);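 note: 0% = growth of vehicle-only control cultures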; settings: S. cerevisiae sgs1 mutant, active compounds read high
Summary of the method: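 Treat defined-mutant yeast with compound; measure growth; calculate inhibition relative to vehicle-treated cells.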

[15] = NCI Yeast Anticancer Drug Screen. Data for the mlh1 rad18 strain (AID 175); settings: S. cerevisiae mlh1 rad18 strain growth inhibition, active compounds read high
Summary of the method: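 Test agents were incubated with a yeast strain of defined genotype (DNA damage repair defect). Inhibition of growth was derived by comparison with vehicle-exposed cultures.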

[16] = NCI Yeast Anticancer Drug Screen. Data for the rad18 strain (AID 177); settings: S. cerevisiae rad18 mutant growth inhibition, active compounds read high
Summary of the method: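 A genetically defined yeast mutant impaired in DNA damage repair was treated with test compounds, then its growth was measured against cultures receiving vehicle alone.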

[17] = at 5.0 µM (retest, dose inferred, filed as 0.5)
[18] = at 50.0 µM (retest, dose inferred, filed as 5.0)

Measured: growth inhibition

CC1CCN(CCC(=O)c2ccc([N+](=O)[O-])cc2)CC1
inactive: [1]; at 1.2 µM 9% | [1]; at 3.7 µM 1% | [1]; at 11.0 µM 8% | [1]; at 33.0 µM 34% | [1]; at 100.0 µM 40% | [2]; at 1.2 µM -1% | [2]; at 3.7 µM -1% | [2]; at 11.0 µM 1% | [2]; at 33.0 µM 0% | [2]; at 100.0 µM 7% | [3]; at 1.2 µM 1% | [3]; at 3.7 µM 1% | [3]; at 11.0 µM 3% | [3]; at 33.0 µM 15% | [3]; at 100.0 µM 19% | [4]; at 1.2 µM -4% | [4]; at 3.7 µM 3% | [4]; at 11.0 µM 6% | [4]; at 33.0 µM 21% | [4]; at 100.0 µM 38% | [5]; at 1.2 µM 9% | [5]; at 3.7 µM 13% | [5]; [17] 6% | [5]; at 11.0 µM 15% | [5]; at 33.0 µM 37% | [5]; [18] 31% | [5]; at 50.0 µM 63.5% | [5]; at 100.0 µM 48% | [6]; at 1.2 µM -1% | [6]; at 3.7 µM 2% | [6]; [17] 4% | [6]; at 11.0 µM 1% | [6]; at 33.0 µM 0% | [6]; [18] 69% | [6]; at 50.0 µM 14.5% | [6]; at 100.0 µM 14% | [7]; at 1.2 µM 14% | [7]; at 3.7 µM 25% | [7]; at 11.0 µM 34% | [7]; at 33.0 µM 36% | [7]; at 100.0 µM 45% | [8]; [17] 7% | [8]; [18] 68% | [8]; at 50.0 µM 68.5% | [9]; at 1.2 µM 2% | [9]; at 3.7 µM 5% | [9]; at 11.0 µM 15% | [9]; at 33.0 µM 30% | [9]; at 100.0 µM 40% | [10]; [17] 8% | [10]; [18] 34% | [10]; at 50.0 µM 31.2% | [11]; at 1.2 µM -2% | [11]; at 3.7 µM 2% | [11]; [17] 7% | [11]; at 11.0 µM 6% | [11]; at 33.0 µM 18% | [11]; [18] 65% | [11]; at 100.0 µM 31% | [12]; at 1.2 µM -6% | [12]; at 3.7 µM -2% | [12]; at 11.0 µM 3% | [12]; at 33.0 µM 1% | [12]; at 100.0 µM 16% | [13]; at 1.2 µM 1% | [13]; at 3.7 µM 7% | [13]; at 11.0 µM 9% | [13]; at 33.0 µM 30% | [13]; at 100.0 µM 39% | [14]; at 1.2 µM 2% | [14]; at 3.7 µM 16% | [14]; at 11.0 µM 25% | [14]; at 33.0 µM 46% | [14]; at 100.0 µM 54% | [15]; [17] 7% | [15]; [18] 62% | [15]; at 50.0 µM 40.4% | [16]; at 1.2 µM 6% | [16]; at 3.7 µM 16% | [16]; at 11.0 µM 23% | [16]; at 33.0 µM 20% | [16]; at 100.0 µM 31%
active: [11]; at 50.0 µM 89.6%

c1ccc2nc3c(nc2c1)sc1ccccc13
inactive: [1]; at 1.2 µM 13% | [2]; at 1.2 µM 1% | [2]; at 3.7 µM 4% | [2]; at 11.0 µM 17% | [2]; at 33.0 µM 27% | [2]; at 100.0 µM 23% | [3]; at 1.2 µM 41% | [4]; at 1.2 µM 2% | [4]; at 3.7 µM 2% | [4]; at 11.0 µM 10% | [4]; at 33.0 µM 20% | [4]; at 100.0 µM 18% | [5]; at 1.2 µM 13% | [5]; [17] 54% | [6]; at 1.2 µM 4% | [6]; at 3.7 µM 5% | [6]; [17] -32% | [6]; at 11.0 µM 41% | [6]; at 33.0 µM 42% | [6]; [18] 8% | [6]; at 50.0 µM 31.9% | [6]; at 100.0 µM 36% | [7]; at 1.2 µM 4% | [7]; at 3.7 µM 21% | [7]; at 11.0 µM 35% | [7]; at 33.0 µM 39% | [7]; at 100.0 µM 35% | [8]; [17] -52% | [8]; [18] -5% | [8]; at 50.0 µM 11.2% | [9]; at 1.2 µM -2% | [9]; at 3.7 µM 6% | [9]; at 11.0 µM 28% | [9]; at 33.0 µM 37% | [9]; at 100.0 µM 34% | [10]; [17] -29% | [10]; [18] 15% | [10]; at 50.0 µM 36% | [11]; at 1.2 µM 0% | [11]; at 3.7 µM 11% | [11]; [17] -40% | [11]; at 11.0 µM 41% | [11]; at 33.0 µM 47% | [11]; [18] 12% | [11]; at 50.0 µM 32.8% | [11]; at 100.0 µM 41% | [12]; at 1.2 µM -2% | [12]; at 3.7 µM 1% | [12]; at 11.0 µM 6% | [12]; at 33.0 µM 13% | [12]; at 100.0 µM 9% | [13]; at 1.2 µM 4% | [13]; at 3.7 µM 3% | [13]; at 11.0 µM 19% | [13]; at 33.0 µM 28% | [13]; at 100.0 µM 23% | [14]; at 1.2 µM -2% | [14]; at 3.7 µM 20% | [14]; at 11.0 µM 43% | [14]; at 33.0 µM 51% | [14]; at 100.0 µM 37% | [15]; [17] -71% | [15]; [18] 14% | [15]; at 50.0 µM 61.9% | [16]; at 1.2 µM 4% | [16]; at 3.7 µM 21% | [16]; at 11.0 µM 45% | [16]; at 33.0 µM 52% | [16]; at 100.0 µM 47%
active: [1]; at 3.7 µM 74% | [1]; at 11.0 µM 95% | [1]; at 33.0 µM 94% | [1]; at 100.0 µM 86% | [3]; at 3.7 µM 92% | [3]; at 11.0 µM 95% | [3]; at 33.0 µM 94% | [3]; at 100.0 µM 84% | [5]; at 3.7 µM 75% | [5]; at 11.0 µM 92% | [5]; at 33.0 µM 91% | [5]; [18] 78% | [5]; at 50.0 µM 92.8% | [5]; at 100.0 µM 82%
